Measured values from PubChem BioAssay (Tox21).
Records with an inconclusive call do not appear. Unmarked numbers belong to inactive results. Calls of active or inactive are those of the source. The call rests on the fitted dose curve; in most records, active means well fitted cell-killing curve with a large enough effect in the repeat runs; inconclusive means weak or mixed curves, or effect the other way; inactive means flat fitted curve, though single readings scatter.

Assay: Caspase-3/7 induction in HepG2 cells by small molecules, qHTS cell viability counter screen (AID 1346981); further: nearly all actives have a fitted effect of over 30% in size
Settings: CellTiter-Fluor fluorescence, 17 h; series mostly up to 92.4 µM; activity change, negative = cytotoxicity: at the top concentration
From the text: U.S. Tox21 Program National Center for Advancing Translational Sciences [NCATS] NIH Chemical Genomics Center [NCGC] U.S. Environmental Protection Agency [EPA] National Institutes of Environmental Health Sciences [NIEHS] National Toxicology Program [NTP] U.S. Food and Drug Administration [FDA] Tox21 Assay Overview: Apoptosis is a process of programmed cell death and plays a central role in the development of multicellular organisms. It is a highly regulated process and induces cell death by activating caspases, which are the members of cysteine aspartic acid-specific protease (caspase) family. Caspases involved in apoptosis are classified by their mechanism of action as initiator caspases (caspase-2, -8, -9 and -10) and executioner caspases (caspase-3, -6, and -7). Inhibition of apoptosis results in number of cancers, autoimmune diseases, inflammatory diseases and viral infection. To identify small molecule compounds that induce apoptosis, a homogeneous, luminescent Caspase-Glo 3/7 assay was used. Wild type HepG2 cells were used to screen Tox21 libraries for identifying caspase-3/7 activity inducers. Also cytotoxicity of the compounds was tested in parallel by measuring the cell viability using CellTiter-Fluor assay system in the same wells.
Tox21 Assay Protocol Summary: HepG2 cells were dispensed at 2,000 per well in 5uL of culture medium into white solid bottom 1536-well plates (Corning Life Sciences, Corning, NY) using a Multidrop Combi (Thermo Scientific, Waltham, MA) dispenser. The assay plates were incubated at 37 C and 5% CO2 for 5hr, and then 23nL of compounds dissolved in DMSO and positive control were transferred using a Pintool station ([…], San Diego, CA). The assay plates were incubated at 37C and 5% CO2 for 17hr. For cytotoxicity read, after 16hr incubation at 37C, 1uL CellTiter-Fluor reagent (Promega Corporation, Madison, WI) was added to each well of the assay plates using Flying Reagent Dispenser (FRD, Aurora Discovery, San Diego, CA). After 1hr incubation at 37C and 5% CO2, the fluorescence signal was quantified using a ViewLux plate reader (PerkinElmer, Shelton, CT).
On the % scale 0 is the no-effect control and ±100 the full control effect; potency means the concentration at half of the fitted maximal effect.

| Structure (SMILES) | activity change, negative = cytotoxicity | Potency |
| --- | --- | --- |
| ClC(Cl)=C(c1ccc(Cl)cc1)c1ccccc1Cl | 14.4% |  |
| Cc1ccc(N(SC(F)(Cl)Cl)S(=O)(=O)N(C)C)cc1 |  | 61.1 µM (active) |
| CC1COC(Cn2cncn2)(c2ccc(Oc3ccc(Cl)cc3)cc2Cl)O1 (stereo not given) |  | 43.3 µM (active) |
| O=C(Nc1ccccc1-c1ccc(Cl)cc1)c1cccnc1Cl | 1.8% |  |
| Cc1ccc2nc3sc(=O)sc3nc2c1 | -0.0724% [at 19 µM] |  |
| CNC(=O)Oc1cc(C)c(SC)c(C)c1 | 0.382% |  |
| O=[N+]([O-])c1c(Cl)c(Cl)cc(Cl)c1Cl | -2.19% |  |
| Oc1c(I)cc(I)cc1I | -2.56% |  |
| CCN(CC)C(=O)Cl | -6.14% |  |
| C[C@]12CC[C@@H](O)C[C@@H]1CC[C@@H]1[C@@H]2CC[C@]2(C)C(=O)CC[C@@H]12 | 0.758% |  |
| OCC(c1ccc(Cl)cc1)c1ccc(Cl)cc1 | -8.05% |  |
| Nc1ccc([N+](=O)[O-])cc1 |  | 40.9 µM (active) |
| ClC1=C(Cl)[C@]2(Cl)[C@@H]3[C@@H](Cl)[C@H]4O[C@H]4[C@@H]3C1(Cl)C2(Cl)Cl | -12.9% |  |
| Clc1ccccc1-c1ccccc1Cl | -2.71% |  |
| c1ccc2c(c1)Sc1ccccc1N2CC1CN2CCC1CC2 (stereo not given) |  | 29.8 µM (active) |
| O=S(=O)(C(Cl)(Cl)Cl)C(Cl)(Cl)Cl |  | 61.1 µM (active) |
| OC(Cc1ccccc1Cl)(Cn1[nH]cnc1=S)C1(Cl)CC1 (stereo not given) | -7.75% |  |
| CO/C=C(/C(=O)OC)c1ccccc1Oc1cc(Oc2ccccc2C#N)ncn1 |  | 24.5 µM (active) |
| Cc1cc(C(C)(C)c2ccc(O)c(C)c2)ccc1O |  | 46.2 µM (active) |
| CN1CSC(=S)N(C)C1 | -1.04% |  |
